Laboratory results as given in PubChem BioAssay.
Active and inactive are the calls of the source.

Columns and labels:
[1] = optical density shifts of acrAB sulA E. coli – strain DRC41, OD650, 48 h, E. coli filamentation inducer project, primary screen (AID 1152); conditions: higher = more signal, called active from +8 up or from −8 down;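 note: E. coli MC1000 strain DRC41 lacking acrAB efflux pump and sulA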
[2] = probe aLefty1 binding on compound microarray – biochemical, small-molecule microarray, 635/667 nm fluorescence, primary screen (AID 1153); conditions: higher = more signal;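 note: score merges spot fluorescence with signal-to-noise ratio from the scanned slide images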
[3] = plasmodial surface anion channel blockers, osmotic lysis – cell-based, P. falciparum Indochina, OD700, 1 h, primary screen (AID 1154); conditions: P. falciparum Indochina infected RBC osmotic lysis, higher = more signal, called active from +8 up or from −8 down
[4] = plasmodial surface anion channel blockers, osmotic lysis – cell-based, P. falciparum Indochina, OD700, 2 h, primary screen (AID 1155);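 note: lysis reports solute entry through the parasite surface anion channel PSAC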; conditions: P. falciparum Indochina infected erythrocytes, higher = more signal, called active from +8 up or from −8 down
[5] = changes in parasitized red cell lysis, either direction – P. falciparum Indochina, OD700, 3 h, PSAC antagonist project, primary screen (AID 1156); conditions: P. falciparum-infected erythrocytes, osmotic lysis, higher = more signal, called active from +8 up or from −8 down
[6] = plasmodial surface anion channel blockers, osmotic lysis – cell-based, P. falciparum Indochina, OD700, 18 h, primary screen (AID 1157); conditions: P. falciparum Indochina infected erythrocytes, osmotic lysis OD700, 18 h; higher = more signal, called active from +8 up or from −8 down
[7] = S6 kinase pathway phospho-S6 level changes – cell-based, A549, cytoblot, luminescence, serum-stimulated, primary screen (AID 1158); conditions: 5 h, higher = more signal;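 note: serum-stimulated A549 lung adenocarcinoma cells; signal is phosphorylated S6 detected by cytoblot immunostaining with HRP secondary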
[8] = biological target: NADPH oxidase 2 (Homo sapiens) (UniProt P04839); assay: compounds shifting NOX2 Amplex Red fluorescence – cell-based, HEK293-NOX2, PMA-stimulated, NOX inhibitor project, primary screen (AID 1159); conditions: 45 min, higher = more signal, called active from +8 up or from −8 down; note: test concentration not given here
NADPH oxidase 2 (Homo sapiens), sequence (P04839 whole entry, looked up): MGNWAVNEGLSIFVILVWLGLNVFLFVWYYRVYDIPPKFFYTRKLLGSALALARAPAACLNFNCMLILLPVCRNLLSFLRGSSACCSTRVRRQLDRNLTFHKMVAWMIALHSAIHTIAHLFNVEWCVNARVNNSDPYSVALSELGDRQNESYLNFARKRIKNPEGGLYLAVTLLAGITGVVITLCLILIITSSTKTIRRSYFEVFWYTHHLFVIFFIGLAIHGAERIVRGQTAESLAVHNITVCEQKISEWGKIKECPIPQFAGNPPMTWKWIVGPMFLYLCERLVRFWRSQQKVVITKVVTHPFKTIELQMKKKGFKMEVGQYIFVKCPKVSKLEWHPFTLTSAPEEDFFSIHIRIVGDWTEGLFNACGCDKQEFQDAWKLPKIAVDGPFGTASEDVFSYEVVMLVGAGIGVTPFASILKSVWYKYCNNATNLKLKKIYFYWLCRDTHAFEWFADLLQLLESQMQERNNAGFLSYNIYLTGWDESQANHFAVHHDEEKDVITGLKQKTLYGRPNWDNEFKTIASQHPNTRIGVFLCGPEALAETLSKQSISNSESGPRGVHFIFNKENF

[9] = biological target: NADPH oxidase 4 (Homo sapiens) (UniProt Q9NPH5); assay: compounds shifting NOX4 Amplex Red fluorescence – cell-based, HEK293-NOX4, tetracycline-induced, NOX inhibitor project, primary screen (AID 1160); conditions: HEK293-NOX4, Amplex Red H2O2 fluorescence, 45 min; higher = more signal, called active from +8 up or from −8 down
NADPH oxidase 4 (Homo sapiens), sequence (Q9NPH5 whole entry, looked up): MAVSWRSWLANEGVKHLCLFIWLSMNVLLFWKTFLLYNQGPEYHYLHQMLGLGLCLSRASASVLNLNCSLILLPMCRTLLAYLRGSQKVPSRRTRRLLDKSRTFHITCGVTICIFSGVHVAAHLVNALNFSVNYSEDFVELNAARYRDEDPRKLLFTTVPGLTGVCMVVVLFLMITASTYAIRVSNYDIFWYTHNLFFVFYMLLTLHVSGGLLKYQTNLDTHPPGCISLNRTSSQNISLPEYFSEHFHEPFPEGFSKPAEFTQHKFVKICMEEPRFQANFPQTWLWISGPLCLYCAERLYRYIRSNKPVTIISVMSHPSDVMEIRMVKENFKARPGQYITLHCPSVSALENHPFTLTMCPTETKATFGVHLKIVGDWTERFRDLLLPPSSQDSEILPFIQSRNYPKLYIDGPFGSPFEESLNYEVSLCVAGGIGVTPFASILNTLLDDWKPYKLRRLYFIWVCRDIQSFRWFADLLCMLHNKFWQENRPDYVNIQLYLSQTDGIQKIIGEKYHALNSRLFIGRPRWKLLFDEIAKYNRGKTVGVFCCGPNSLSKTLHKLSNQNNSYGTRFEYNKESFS

[10] = biological target: NADPH oxidase 5 (Homo sapiens) (UniProt Q96PH1); assay: compounds shifting NOX5 Amplex Red fluorescence – cell-based, HEK293-NOX5, NOX inhibitor project, primary screen (AID 1161); conditions: HEK293-NOX5, ionomycin, 45 min, higher = more signal
NADPH oxidase 5 (Homo sapiens), sequence (Q96PH1 whole entry, looked up): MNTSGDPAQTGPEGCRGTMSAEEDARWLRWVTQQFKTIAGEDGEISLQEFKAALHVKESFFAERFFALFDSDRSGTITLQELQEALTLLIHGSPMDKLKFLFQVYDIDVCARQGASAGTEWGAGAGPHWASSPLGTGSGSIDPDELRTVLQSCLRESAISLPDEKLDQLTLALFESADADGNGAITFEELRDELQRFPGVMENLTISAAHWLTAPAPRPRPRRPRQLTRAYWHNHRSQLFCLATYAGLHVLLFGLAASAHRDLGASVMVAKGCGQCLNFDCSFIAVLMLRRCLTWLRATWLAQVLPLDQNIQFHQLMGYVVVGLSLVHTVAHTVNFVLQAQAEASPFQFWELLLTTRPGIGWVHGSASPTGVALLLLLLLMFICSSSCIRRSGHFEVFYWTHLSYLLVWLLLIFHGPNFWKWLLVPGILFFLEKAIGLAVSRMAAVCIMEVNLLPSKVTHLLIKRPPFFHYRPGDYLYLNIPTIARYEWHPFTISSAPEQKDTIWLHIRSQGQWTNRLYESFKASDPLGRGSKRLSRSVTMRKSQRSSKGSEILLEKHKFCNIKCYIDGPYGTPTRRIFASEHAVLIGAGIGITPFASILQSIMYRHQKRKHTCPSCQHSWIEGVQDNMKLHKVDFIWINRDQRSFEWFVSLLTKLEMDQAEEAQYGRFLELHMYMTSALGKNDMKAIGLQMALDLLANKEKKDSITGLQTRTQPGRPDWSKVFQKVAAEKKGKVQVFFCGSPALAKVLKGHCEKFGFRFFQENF

[11] = compound effects on lung adenocarcinoma cell viability – A549, calcein-AM fluorescence, 48 h, basal, profiling panel (AID 1162); conditions: higher = more signal; note: test concentration not given here
[12] = compound effects on differentiated 3T3-L1 adipocyte viability – cell-based, 3T3-L1 adipocytes, calcein-AM fluorescence, 48 h, basal, profiling panel (AID 1163); conditions: 3T3-L1 adipocytes viability, higher = more signal; note: test concentration not given here
[13] = compound effects on hepatocellular carcinoma cell viability – HepG2, calcein-AM fluorescence, 48 h, basal, profiling panel (AID 1164); conditions: higher = more signal; note: test concentration not given here
[14] = compound effects on multiple myeloma cell viability – MM1S, calcein-AM fluorescence, 48 h, basal, profiling panel (AID 1165); conditions: higher = more signal; note: test concentration not given here
[15] = calcein-AM signal in unstimulated myeloma cells – cell-based, calcein-AM fluorescence, 48 h, PK04 Diversity Set, profiling panel (AID 1166); conditions: RPMI8226 myeloma viability, higher = more signal;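 note: cells grown under basal conditions without added stimulus; test concentration not given here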
[16] = JC-1 mitochondrial signal, unstimulated HepG2 cells – cell-based, JC-1 fluorescence, 24 h, 100 nL compound, profiling panel (AID 1167); conditions: HepG2 mitochondrial potential, higher = more signal; note: test concentration not given here
[17] = JC-1 mitochondrial signal, unstimulated adipocytes – cell-based, JC-1 fluorescence, 3T3-L1 adipocytes, 24 h, 100 nL compound, profiling panel (AID 1168); conditions: JC-1 mitochondrial fluorescence, higher = more signal, called active from +8 up or from −8 down; note: test concentration not given here
[18] = JC-1 mitochondrial signal, unstimulated myeloma cells – cell-based, JC-1 fluorescence, RPMI8226, 24 h, 100 nL compound, profiling panel (AID 1169); conditions: JC-1 mitochondrial potential fluorescence, higher = more signal; note: test concentration not given here
[19] = JC-1 mitochondrial signal, unstimulated MM1S myeloma – cell-based, JC-1 fluorescence, 24 h, 100 nL compound, profiling panel (AID 1170); conditions: MM1S mitochondrial potential, higher = more signal; note: test concentration not given here
[20] = resazurin metabolic signal in A549 cells – cell-based, resazurin fluorescence, 24 h, PK04 Diversity Set, profiling panel (AID 1171); conditions: A549 viability, higher = more signal, called active from +8 up or from −8 down; note: test concentration not given here

Row | SMILES | z-score [1] | composite z-score [2] | z-score [3] | z-score [4] | z-score [5] | z-score [6] | z-score [7] | z-score [8] | z-score [9] | z-score [10] | z-score [11] | z-score [12] | z-score [13] | z-score [14] | z-score [15] | z-score [16] | z-score [17] | z-score [18] | z-score [19] | z-score [20]
1 | COc1ccc([Si](C)(C)[C@@H]2[C@@H](CCn3cc(CCO)nn3)O[C@]3(C(=O)N(Cc4cccc(N5C(=O)c6cccc7cccc5c67)c4)c4ccccc43)[C@H]2C)cc1 | 0.259 (inactive) | -0.0011 | 4.42 (inactive) | 1.6 (inactive) | 1.22 (inactive) | -0.682 (inactive) | 1.16 | 1.58 (inactive) | 1.76 (inactive) | 1.3 | -2.01 | 1.32 | -4.46 | -2.86 | -4.41 | -0.414 | 1.02 (inactive) | -0.931 | -2.16 | -3.53 (inactive)
2 | COCC(=C=CC[C@H](O)c1cccc(OCCO)c1)CCO | 0.223 (inactive) | -0.0508 | 2.69 (inactive) | -0.115 (inactive) | 0.104 (inactive) | 0.0864 (inactive) | 0.0095 | -1.67 (inactive) | -0.625 (inactive) | -0.539 | -0.243 | -0.214 | -0.909 | 0.269 | 0.256 | -0.206 | 0.244 (inactive) | -0.574 | -0.451 | 0.614 (inactive)
3 | Cc1ccc(S(=O)(=O)N2C[C@@H](C(=O)O)[C@H](Sc3ccccc3)C[C@H]2c2ccccc2)cc1 | -1.37 (inactive) | 0.409 | 1.7 (inactive) | 0.932 (inactive) | 0.369 (inactive) | 0.806 (inactive) | -0.33 | 1.63 (inactive) | 0.111 (inactive) | 1.73 | -1.21 | -0.27 | -0.721 | -0.279 | -0.45 | -0.654 | -0.883 (inactive) | 0.588 | 0.319 | 0.111 (inactive)
4 | O=C1O[C@@H](c2ccccc2)[C@@H](c2ccccc2)N2[C@@H](c3ccccc3OCCO)[C@]3(C(=O)Nc4ccccc43)[C@@H](C(=O)O)[C@H]12 | -0.749 (inactive) | -0.518 | 0.749 (inactive) | 0.745 (inactive) | -1.6 (inactive) | 0.761 (inactive) | 0.128 | 2.66 (inactive) | 0.516 (inactive) | 1.24 | -0.796 | 0.266 | 0.045 | -2.64 | 0.0803 | 0.249 | -0.742 (inactive) | 0.649 | 0.554 | 0.362 (inactive)
5 | C=C(CCCC)/C(=C/C[C@H](OC(=O)c1ccncc1)c1ccc(OCCO)cc1)c1cc(C(=O)OC)ccc1OC | 0.695 (inactive) | -0.103 | 20.9 (active) | 1.88 (inactive) | 2.24 (inactive) | -0.722 (inactive) | 0.769 | -1.96 (inactive) | -1.3 (inactive) | -2.54 | -0.154 | 1.55 | -0.754 | -1.47 | -2.56 | 1.22 | 0.0667 (inactive) | -0.281 | -0.93 | 0.54 (inactive)
6 | COC(=O)[C@@]1(Cc2ccc(OC)cc2)[C@H]2c3cc(C(=O)N(C)C)n(Cc4ccc(C(F)(F)F)nc4)c3C[C@H]2CN1C(=O)c1ccccc1 | -0.346 (inactive) | 0.301 | 0.622 (inactive) | 0.315 (inactive) | -0.106 (inactive) | 0.471 (inactive) | -0.154 | 0.152 (inactive) | -1.26 (inactive) | -1.13 | 0.212 | -0.624 | 0.106 | -0.589 | -0.782 | 0.117 | -0.29 (inactive) | 0.0192 | -1.03 | 0.248 (inactive)
7 | O=C1C2C=CC(C(O)c3cc(C(F)(F)F)cc(C(F)(F)F)c3)N(Nc3ccccc3)C2C(=O)N1c1ccccc1 (stereo not given) | -0.355 (inactive) | 0.345 | 4.95 (inactive) | 2.77 (inactive) | -2.01 (inactive) | 2.64 (inactive) | -0.62 | 0.376 (inactive) | -4.65 (inactive) | -1.33 | 1.3 | -1.48 | 0.662 | -2.24 | -3.52 | -4.32 | -1.36 (inactive) | -0.982 | -0.994 | 0.626 (inactive)
8 | C#CCOc1ccc(C[C@@H](C(=O)OC)N(CC#C)[C@@H](/C=C/C2CC2)[C@H](O)Cc2ccccc2)cc1 | -1.04 (inactive) | -0.101 | 1.7 (inactive) | 0.135 (inactive) | -0.173 (inactive) | -0.111 (inactive) | -0.138 | -0.0591 (inactive) | 0.763 (inactive) | -0.732 | -1.05 | -0.303 | -2.42 | -2.3 | -2.19 | -1.15 | -0.00867 (inactive) | -0.79 | -0.524 | 0.313 (inactive)
9 | CC(C)CCC[C@@H](C)[C@H]1CC[C@@]2(C)C3=C(CC[C@]12C)[C@@]1(C)CC[C@H](OC(=O)c2ccc(C(F)(F)F)nc2)C(C)(C)C1CC3 (stereo not given in full) | 3.47 (inactive) | -0.155 | -1.05 (inactive) | -0.693 (inactive) | 0.103 (inactive) | -2.61 (inactive) | 2.5 | -0.971 (inactive) | 0.129 (inactive) | 0.933 | 0.351 | 0.806 | 0.717 | 0.18 | 0.79 | 0.726 | -0.215 (inactive) | 0.483 | -0.263 | -0.0879 (inactive)
